The full list was thinned out, with hits kept by preference.
Calb biofilm kill: clotrimazole potentiators killing Candida biofilms, primary screen, with clotrimazole, Alamar Blue | 85,000 compounds, 0.14% hits | AID 834, 2007 | C. albicans biofilm + clotrimazole | inhibition, % at 6 µM;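 active = inhibition above 20%; inactive = inhibition below 20%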;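 note: preformed 24 hr biofilms exposed to compound for 48 hr; 0% = biofilm without compound and 100% = blank killed by clotrimazole plus chlorhexidine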
FXIa mix inh: FXIa protease inhibitors in compound pools, primary screen, biochemical, 10-compound mixtures; purified FXIa, fluorogenic substrate, pooled mixtures; inhibition, % at 5 µM; 62,000 compounds, 0.19% hits;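 note: each value is inhibition by a whole ten-compound pool holding the compound; 0% = enzyme with no mixture and 100% = wells lacking enzyme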
TNAP act mid DEA: human TNAP enzyme activators, primary screen, biochemical, luminescent, intermediate phosphate acceptor level. AID 813, 2007. 64,000 tested, under 10 active. Alkaline phosphatase, tissue-nonspecific isozyme (Homo sapiens), P05186. activation factor at 20 µM. purified TNAP, CDP-star luminescence, 100 mM DEA, 30 min; hits give high values; scale: 0 levamisole-inhibited, 1 vehicle-only enzyme;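 active = activation factor of at least 2 at 20 µM, relative to controls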
Target sequence (P05186 whole entry, looked up): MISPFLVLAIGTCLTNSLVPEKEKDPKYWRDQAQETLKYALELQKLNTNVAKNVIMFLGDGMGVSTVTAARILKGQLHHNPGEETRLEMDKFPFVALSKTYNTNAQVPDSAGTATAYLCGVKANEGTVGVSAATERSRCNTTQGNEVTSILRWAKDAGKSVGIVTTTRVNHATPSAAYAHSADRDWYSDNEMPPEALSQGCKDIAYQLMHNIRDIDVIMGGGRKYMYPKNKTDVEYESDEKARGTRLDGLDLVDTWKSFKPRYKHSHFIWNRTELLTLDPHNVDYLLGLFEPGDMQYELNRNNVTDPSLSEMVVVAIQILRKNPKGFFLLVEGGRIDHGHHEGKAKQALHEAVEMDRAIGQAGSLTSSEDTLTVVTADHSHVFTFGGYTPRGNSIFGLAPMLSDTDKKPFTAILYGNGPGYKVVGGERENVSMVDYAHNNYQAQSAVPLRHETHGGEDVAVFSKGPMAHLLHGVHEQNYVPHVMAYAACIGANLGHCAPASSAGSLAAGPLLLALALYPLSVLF
HePTP inh: inhibitors of human HePTP phosphatase, primary screen, biochemical, absorbance, leukemia target | Tyrosine-protein phosphatase non-receptor type 7 (Homo sapiens), P35236 | recombinant HePTP phosphatase activity, OD absorbance | inhibition, % at 20 µM | 110,000 compounds, 0.64% hits | AID 521, 2006; in the data active = inhibition above about 50%;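 note: plate controls were vehicle for no effect and reference inhibitor for full effect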
D1 mod: D1 CRE-luciferase signal change, two-sided – cell-based, HEK293 D1, dopamine EC30, D1 allosteric modulator project, primary screen | B-score at 10 µM | 58,000 compounds, 5.9% hits | dopamine EC30 potentiation; actives deviate in either direction;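 active = luminescence count or its row- and column-corrected plate score outside the 99.7% band of the plate's sample wells, on either side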
FXIIa mix inh: human factor XIIa inhibitors, primary screen, biochemical, pooled compound mixtures, fluorogenic substrate | Coagulation factor XII (Homo sapiens), P00748 | purified FXIIa | inhibition, % at 5 µM | 62,000 compounds, 0.2% hits | AID 684, 2007;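 note: 0% = enzyme without compound and 100% = no enzyme blank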
D1 PAM confirm: D1 receptor positive allosteric modulators, retest, confirmation, cell-based, HEK293 D1, CRE-luciferase, duplicate | shares compounds with D1 mod | dopamine EC30 potentiation; hits give high values | luminescence at 10 µM | 2,200 compounds, 88% hits | AID 642, 2007;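 active = luminescence in either of two replicates above the same-plate mean plus 3 SD of the low-dose dopamine control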
D1 ag no DA: D1 receptor agonism without dopamine, confirmation, mechanism study for D1 allosteric modulator project, cell-based, HEK293 D1, CRE-luciferase, secondary assay 1. shares compounds with D1 mod. luminescence, no dopamine; hits give high values. luminescence at 10 µM. 1,900 compounds, 0.8% hits; in the data active = luminescence above about 3900
Isoprot counter: counter-screen for D1 modulators: isoproterenol response in HEK293 cells. shares compounds with D1 mod. HEK293 D1 CRE-luciferase, isoproterenol EC30 counter-screen; hits give high values. luminescence at 10 µM. 2,200 compounds, 63% hits;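 active = luminescence in either replicate above plate mean of wells with a partly effective reference agonist dose plus 3 SD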;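 note: isoproterenol raises cAMP through native beta-adrenoceptor Gs so signal bypasses D1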
Numbers without * were called inactive; . = no result shown. Cut-off read from the data, not from the text of the source, unless noted: active = inhibition above about 20% (passing the limit was not always enough); inactive = the rest.

SMILES	Calb biofilm kill	FXIa mix inh	TNAP act mid DEA	HePTP inh	D1 mod	FXIIa mix inh	D1 PAM confirm	D1 ag no DA	Isoprot counter
CCOC(=O)c1c(C2COc3ccccc3O2)csc1N (stereo unspecified)	-1	2	0.9	0	9.9*	-1	11276*	1584	3868*
COc1nc(Nc2ccc(OC)c(Cl)c2)nc(OC)n1	3	6	0.9	10	4.3*	11	10816*	1484	3332*
O=C(Nc1cccnc1)c1cnn2c(C(F)(F)F)cc(-c3cccs3)nc12	.	.	.	4	.	.	.	.	.
CCOc1cc(/C=c2/sc3nc4ccccc4n3c2=O)cc(I)c1OCC	.	.	.	-3	.	.	.	.	.
Cc1c(C)c2ccc(OC3CCCCC3=O)cc2oc1=O (stereo unspecified)	8	5	0.8	5	2.5*	5	6564*	1492	2780
Cc1ccc2c(COC(=O)c3cnc(C)cn3)cc(=O)oc2c1	.	9	0.9	9	0.5	-2	.	.	.
COc1ccccc1NC(=O)C1(c2ccccc2)CCOCC1	.	.	.	7	.	.	.	.	.
Cc1cc(C)nc(-n2nc(C)cc2NC(=O)CN2CCC(C)CC2)n1	.	5	1	3	5.3*	9	16268*	1592	3628*
COc1cc(F)ccc1S(=O)(=O)N1CCC(C)CC1	.	.	.	6	.	.	.	.	.
CCN1CCN(C(c2cccs2)C(C)NC(=O)c2ccccc2OC)CC1 (stereo unspecified)	5	7	0.9	3	-0.17	5	.	.	.
COc1ccc(NC(=O)Cc2ccc(Br)cc2)c([N+](=O)[O-])c1	.	.	.	-1	.	.	.	.	.
Cc1cc(C(=O)Nc2cccc(C(=O)O)c2)c(C)o1	.	.	.	10	.	.	.	.	.
O=C(c1ccc(N2CCN(C(=O)c3ccccc3Br)CC2)cc1)c1cccc(F)c1	.	.	.	102*	.	.	.	.	.
COc1cccc(-c2cc(C(F)(F)F)nc(NCc3ccco3)n2)c1	9	9	0.9	-3	3*	2	7368*	.	2868*
CN(Cc1ccccc1)Cc1nc2c(c(=O)n(C)c(=O)n2C)n1Cc1ccc(F)cc1	7	6	0.9	-9	-0.14	8	.	.	.
c1ccc(-n2c(SCc3cccc4ccccc34)nnc2-c2ccco2)cc1	.	.	.	8	.	.	.	.	.
COc1ccc(C2=Nn3c(nnc3-c3ccco3)SC2)cc1	11	.	.	.	.	.	.	.	.
CC(=O)Nc1ccc(S(=O)(=O)N(C)c2ccccc2)cc1	9	4	0.9	6	.	-4	.	.	.
O=C1C(N2CCOCC2)=C/C(=N\S(=O)(=O)c2ccc(Cl)cc2)c2ccccc21	.	.	.	9	.	.	.	.	.
Nc1ncnc2c1ncn2CCOc1ccccc1	2	6	0.9	8	4.9*	9	6344*	1408	2924
Cc1ccc(CNc2oc(-c3ccco3)nc2C#N)cc1	8	7	0.9	5	27*	-23	18284*	1756	5916*
Cc1nc(CSc2nc3[nH]ncc3c(=O)n2-c2ccccc2)cs1	8	24	1	9	4.6*	7	12732*	1692	4244*
c1ccc(-c2nnc(-c3ccccn3)nc2-c2ccccc2)cc1	.	.	.	0	.	.	.	.	.
COc1ccc(CCNC(=O)c2cnn3cccnc23)cc1OC	-4	3	0.8	1	13*	2	14608*	1264	4912*
O=S(=O)(c1ccc2c(c1)Cc1ccccc1-2)N1CCCCC1	.	.	.	3	.	.	.	.	.
COc1c(Br)cc(Br)cc1/C=N/NC(=O)COc1ccccc1[N+](=O)[O-]	.	.	.	12	.	.	.	.	.

Bioassay records: PubChem BioAssay, several laboratories
